Measurements published in PubChem BioAssay AID1851 (National Center for Advancing Translational Sciences (NCATS), 2009).
Several values for one entry are separate records, joined by “and”; a condition that tells them apart may be missing. Identical values can stand only once. The campaign covered roughly 16,000 compounds. About 5,800 (36%) were called active. Another 23% or so got no clear call; they are omitted. Calls come from the whole dose curve; as a rule, active = well fitted curve in the direction sought with a large enough effect; inconclusive = small, poorly fitted or top-dose-only effect, or effect the other way; inactive = no such curve, though single readings can be large or run the other way. This is one part of the list.

Target: Cytochrome P450 2C19 (Homo sapiens) (UniProt P33261)
Assay: Cytochrome panel assay with activity outcomes
Conditions: recombinant CYP, pro-luciferin dealkylation, luminescence, p450-cyp2c19; series mostly up to 57.1 µM; activity, negative = inhibition: at the top concentration
% is set by controls: 0 for no effect and ±100 for the full control effect.

Cytochrome P450 2C19 (Homo sapiens), sequence (P33261 whole entry, looked up): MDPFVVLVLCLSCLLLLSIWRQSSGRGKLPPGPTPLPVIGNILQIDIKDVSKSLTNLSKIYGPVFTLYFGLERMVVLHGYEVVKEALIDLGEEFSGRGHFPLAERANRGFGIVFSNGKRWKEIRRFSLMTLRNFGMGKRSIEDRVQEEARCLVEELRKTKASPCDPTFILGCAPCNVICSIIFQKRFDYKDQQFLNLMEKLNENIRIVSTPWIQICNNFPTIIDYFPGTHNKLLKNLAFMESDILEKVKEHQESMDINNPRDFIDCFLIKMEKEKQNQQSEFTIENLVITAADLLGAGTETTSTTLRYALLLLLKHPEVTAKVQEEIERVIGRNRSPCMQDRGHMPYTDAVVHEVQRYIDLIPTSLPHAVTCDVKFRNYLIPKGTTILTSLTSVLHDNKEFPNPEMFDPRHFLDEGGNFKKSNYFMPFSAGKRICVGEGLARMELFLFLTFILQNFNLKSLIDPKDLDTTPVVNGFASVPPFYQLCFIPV

| Compound | activity, negative = inhibition | AC50 |
| --- | --- | --- |
| CC(=O)C=NCC(=O)O | -14.5% [at 11.4 µM] (inactive) | – |
| COc1ccc([C@@H](Nc2ccccn2)c2cc(C(C)(C)C)cc(C(C)(C)C)c2O)cc1 | – | 2.51 µM (active) |
| CCOc1ccc(CC(=O)Nc2sc(Cc3ccccc3)c(C)c2C(N)=O)cc1OCC | – | 4.47 µM (active) |
| CCCCNc1c(C(=O)OCC)c(C)nc2c1cnn2CC | -9.56% [at 25.6 µM] (inactive) | – |
| NC([N-]/N=C/c1ccccn1)=[S]=[Fe].O=S(=O)(O)O | -35.2% [at 11.4 µM] (inactive) | – |
| CCC(C)NC(=O)Cn1cnc2sc(C)cc2c1=O (centres undefined) | -22.3% (inactive) | – |
| CC(=O)c1cc2ccccc2oc1=O | -33.4% [at 25.6 µM] (inactive) | – |
| COCCN(CCOC)S(=O)(=O)c1ccc(C(=O)Nc2nc(C)c(C(C)=O)s2)cc1 | -35.5% (inactive) | – |
| Cn1cc(-c2nc3cncnc3n(Cc3ccc(F)cc3)c2=O)c2ccccc21 | -2.82% (inactive) | – |
| Cc1nnc(NC(=O)c2oc3c(ccc4ccccc43)c2C)s1 | – | 10 µM (active) |
| CCCCC(=O)Nc1sc2c(c1C(=O)OCC)CCC(C=O)=C2Cl | – | 14.1 µM (active) |
| CCCNC(=O)OC[C@H]1O[C@@H](CCO/N=C\[C@@H](NS(=O)(=O)c2ccc(C)cc2)[C@H](C)/C=C\CC(=O)OC)C=C[C@@H]1Oc1ccc(OC)cc1 | – | 3.16 µM (active) |
| COc1ccc(NC(=O)N2CCCC3(CCN(C(=O)c4cccc(F)c4)CC3)C2)cc1 | -15.7% (inactive) | – |
| COC(=O)c1ccccc1OCC(=O)N1CCN(c2ccc(OC)cc2)CC1 | – | 14.1 µM (active) |
| O=C1CN=C(Nc2ccccc2)N1Cc1cccs1 | – | 14.1 µM (active) |
| CCS(=O)(=O)Nc1ccc(C2=NN(C(=O)c3ccco3)C(c3ccc(C)cc3)C2)cc1 (centres undefined) | – | 11.2 µM (active) |
| CC(C)NC(=O)c1ccc2c(=O)n(Cc3ccco3)c(=S)[nH]c2c1 | -20.7% (inactive) | – |
| O=C1c2cccc3c(Cl)ccc(c23)C(=O)N1O | -13.7% (inactive) | – |
| Cc1nn(Cc2ccc(Cl)cc2)c(C)c1NC(=O)Cn1nc([N+](=O)[O-])c(Cl)c1C | 25.1% (inactive) | – |
| CCCn1cnc2c(SCc3ccc(Cl)cc3)nc(N)nc21 | – | 0.501 µM (active) |
| CN(Cc1ccco1)c1ncnc2ccc(-c3ccccc3C#N)cc12 | – | 1.26 µM (active) |
| O=[N+]([O-])c1ccc(C2CCCC/C2=N\OCc2cccc(F)c2)c([N+](=O)[O-])c1 (centres undefined) | – | 7.08 µM (active) |
| O=C(O)[C@H]1C[C@H](C(=O)O)N1 | 29.8% (inactive) | – |
| NCCCCCCCCCCN | -14.1% (inactive) | – |
| Cc1nc2ccccn2c1/C(O)=C1\C(=O)C(=O)N(CCN2CCOCC2)C1c1cccnc1 (centres undefined) | -29% (inactive) | – |

| Compound | activity, negative = inhibition | AC50 |
| --- | --- | --- |
| NC(=O)N/N=C\c1ccc([N+](=O)[O-])o1 | -7.91% [at 25.6 µM] (inactive) | – |
| O=C(NCCc1ccccn1)c1cc(C(=O)C2CCCCC2)c[nH]1 | -14.4% (inactive) | – |
| Cc1ccc2nc(SCc3nnc(-c4ccccc4[N+](=O)[O-])o3)c(C#N)cc2c1 | – | 0.794 µM (active) |
| COc1cccc(/C(O)=C2/C(=O)C(=O)N(c3cc(C)on3)C2c2cccs2)c1 (centres undefined) | -29.5% (inactive) | – |
| Cc1ccc(N(Cc2ccc([N+](=O)[O-])cc2)C(=O)c2ccco2)cc1 | – | 10 µM (active) |
| COc1cc(C2C(C#N)=C(N)OC3=C2C(=O)CCC3)cc(OC)c1OC(=O)N1CCOCC1 (centres undefined) | 24% (inactive) | – |
| Cc1ccc2nc(-c3ccc(NC(=O)c4ccc(N)cc4)c(S(=O)(=O)O)c3)sc2c1 | 0.214% [at 11.4 µM] (inactive) | – |
| CS(=O)(=O)Nc1cccc(-c2nc(N3CCNCC3)c3ccccc3n2)c1 | -31.6% (inactive) | – |
| c1ccc2c(CC3NCCN3)cccc2c1 | 28.8% [at 11.4 µM] (inactive) | – |
| Cc1ccc(-n2ccnc2SCC(=O)N(CC(C)C)C2CCS(=O)(=O)C2)c(C)c1 (centres undefined) | – | 10 µM (active) |
| CCC(=O)Nc1ccccc1C(=O)OCC(=O)c1cccc2ccccc12 | – | 4.47 µM (active) |
| NC(N)=N/N=C\c1ccc(C2CCNCC2)cc1 | 23.7% [at 11.4 µM] (inactive) | – |
| COc1ccc(N(CC(=O)NCc2cccc(OC)c2)S(=O)(=O)c2c(C)noc2C)cc1 | – | 2 µM (active) |
| COc1cccc(NC(=O)COC(=O)c2c3c(nc4ccccc24)CCC(C)C3)c1 (centres undefined) | – | 3.98 µM (active) |
| COC(=O)CC1C(=O)NCCN1C(=O)Nc1ccc(Cl)cc1 (centres undefined) | -28.1% (inactive) | – |
| CO[C@H]1COC(=O)[C@H](C)COC(=O)[C@@H](Cc2ccccc2)NC(=O)C/C=C\[C@H]1C | -17.9% [at 11.4 µM] (inactive) | – |
| CCOC(=O)c1c(C)[nH]c(C)c1C(=O)COC(=O)c1cccc(S(=O)(=O)N(CC)CC)c1 | – | 0.447 µM (active) |
| O=C(CCCN1CCC(O)(c2ccc(Br)cc2)CC1)c1ccc(F)cc1 | -4.38% [at 25.6 µM] (inactive) | – |
| O=C1CC2(CCCC2)CC(=O)N1CCCCNC[C@H]1COc2ccccc2O1 | -32.6% (inactive) | – |
| COc1cccc(Cn2c(=O)c(-c3cccs3)nc3cnc(N4CCNCC4)nc32)c1 | – | 31.6 µM (active) |
| CCC(=O)NC(=S)N1CCN(c2ccc([N+](=O)[O-])cc2Cl)CC1 | – | 2.82 µM (active) |
| CCOc1ccc(NC(=O)CCNS(=O)(=O)c2ccc3c(c2)c(=O)n(C)c(=O)n3C)cc1 | -24.2% (inactive) | – |
| CCCCC#Cc1ccccc1CC(=O)Nc1ccccc1 | – | 0.794 µM (active) |
| CCOc1ccc(NC(=S)N(Cc2ccc(Cl)cc2)Cc2ccco2)cc1 | – | 7.94 µM (active) |
| O=C(c1cnccn1)N1CCC[C@@]2(CCN(c3ncccn3)C2)C1 | 19.2% (inactive) | – |

| Compound | activity, negative = inhibition | AC50 |
| --- | --- | --- |
| CCOC(=O)c1oc2ccccc2c1NC(=O)c1ccc(S(=O)(=O)N(C)C)cc1 | – | inactive |
| C[C@@H](Cc1cccc(C(F)(F)F)c1)NCCOC(=O)c1ccccc1 | -54.8% [at 25.6 µM] (inactive) | – |
| O=c1cc(O)cc(/C=C\c2ccc(O)c(O)c2)o1 | -24.2% (inactive) | – |
| COc1cc2nc(N3CC=[N+](C(=O)c4ccco4)CC3)nc(N)c2cc1OC | -4.4% (inactive) | – |
| CCOC(=O)Nc1ccc(C(=O)NCC2CCCO2)cc1 (centres undefined) | 14.5% (inactive) | – |
| CC(=O)NNc1cccc(Cl)n1 | 11.9% (inactive) | – |
| COc1ccc(C(=O)N2CCC[C@@]3(CCN(Cc4cc(C(F)(F)F)cc(C(F)(F)F)c4)C3)C2)cc1 | 13.4% (inactive) | – |
| COc1cc(-c2nc3ccccn3c2/N=C/c2ccccc2)ccc1O | – | 10 µM (active) |
| Cc1cc2c(ncn2Cc2ccccc2)c([N+](=O)[O-])c1C | – | 4.47 µM (active) |
| O=C(NNS(=O)(=O)c1ccc(Cl)cc1)c1cnn(-c2ccccc2)c1-n1cccc1 | – | 1.12 µM (active) |
| COc1ccccc1N1CCN(C(=O)C(NS(=O)(=O)c2cccs2)c2ccccc2)CC1 (centres undefined) | – | 3.16 µM (active) |
| Cc1nnc(NC(=O)c2cccc(NC(=O)C(C)C)c2)s1 | -13.6% (inactive) | – |
| COc1ccccc1CNc1ncncc1-c1ccccc1C | – | 3.98 µM (active) |
| COCCn1c(=O)c(-c2cccs2)nc2cnc(Oc3ccccc3)nc21 | – | 10 µM (active) |
| Cc1cc(C)c(S(=O)(=O)Nc2cccc(C(F)(F)F)c2)c(C)c1 | – | 3.16 µM (active) |
| O=C1C2CCCN2C(c2ccc(F)cc2)N1c1nccs1 (centres undefined) | – | 14.1 µM (active) |
| COC(=O)C/C=C\[C@@H](C)[C@@H](/C=N\O[C@@H](C)CN1CCCc2nc(C)c(C)cc21)NS(=O)(=O)c1ccc(C)cc1 | -27.4% [at 11.4 µM] (inactive) | – |
| O=C(N/N=C/c1ccc(Cl)cc1Cl)Nc1ccccc1 | – | 2.82 µM (active) |
| CCN1C(=O)[C@H]2[C@H]3[C@H](O)[C@H](O)C/C(=N/OC[C@@H](O)COCc4ccco4)[C@@H]3CC[C@@H]2C1=O | 29.6% [at 11.4 µM] (inactive) and 41.4% [at 11.4 µM] (inactive) | – |
| C[N+]1(C)CCO[C@](O)(c2ccccc2)C1 | 42.8% [at 11.4 µM] (inactive) | – |
| COc1cccc(C(=O)Nc2cc(C(F)(F)F)ccc2Cl)c1 | – | 7.08 µM (active) |
| CCn1c2ccccc2c2cc(/C=N/n3cn[nH]c3=S)ccc21 | – | 3.55 µM (active) |
| CCNC(=O)COC(=O)c1cc(=O)[nH]c2ccccc12 | -10.7% (inactive) | – |
| CN(C)c1ncc2nc(CCc3ccccc3)c(=O)n(Cc3cccs3)c2n1 | – | 6.31 µM (active) |
| Cc1ccc(SCc2ccc(C(=O)Nc3cc([N+](=O)[O-])ccc3C)cc2)cc1 | -29.8% (inactive) | – |

| Compound | activity, negative = inhibition | AC50 |
| --- | --- | --- |
| c1ccc2c(c1)C(=Nc1ccc(N=C3c4ccccc4-c4ccccc43)cc1)c1ccccc1-2 | -36.8% [at 11.4 µM] (inactive) | – |
| CCCCOc1ccc(C(=O)N/C(=C\c2cccc([N+](=O)[O-])c2)C(=O)OCCC)cc1 | -1.17% (inactive) | – |
| CN(C)CCCN1CCC2(CCC(C(C)(C)C)CC2)CC1 | 40.8% [at 11.4 µM] (inactive) | – |
| CC1=CC=CN2CC(O)CN=C12 (centres undefined) | 28.9% (inactive) | – |
| CCc1cc(C(c2ccccc2OC)N2CCOCC2)c(NC(=O)c2ccccc2)s1 (centres undefined) | – | 11.2 µM (active) |
| COc1cccc(Nc2ncc3nc(-c4ccccc4)c(=O)n(C)c3n2)c1 | -4.11% (inactive) | – |
| Cc1ccnn2cc3c(=O)n(C)c(=O)n(C)c3c12 | -27.3% (inactive) | – |
| CCn1c(O)c(/C=N/N=C2CCCC2)c2ccc(C3=NNC(=O)CC3)cc21 | -24.3% (inactive) | – |
| COc1ccc(CNc2cc(-c3ccccc3CN(C)C)ncn2)c(OC)c1 | 4.98% (inactive) | – |
| O=C(COc1ccc(Cl)cc1)Nc1ccc(N2CCN(C(=O)c3ccco3)CC2)cc1 | -27.1% (inactive) | – |
| Cn1cc(-c2nc3cncnc3n(C3CC3)c2=O)c2ccccc21 | -6.89% (inactive) | – |
| Cc1cc(C)c(S(=O)(=O)NCC2CCC(C(=O)NCc3ccc4c(c3)OCO4)CC2)c(C)c1 (centres undefined) | – | 6.31 µM (active) |
| CC(NC(=O)CN1CCCC1)C12CC3CC(CC(C3)C1)C2 (centres undefined) | – | 15.8 µM (active) |
| COc1cccc(Nc2ncc(C(=O)O)c3ccccc23)c1 | -20.7% (inactive) | – |
| N#Cc1ccc(C(=O)Nc2ccc(N3CCN(C(=O)c4ccco4)CC3)cc2)c(F)c1 | 32.4% (inactive) | – |
| c1cncc(-c2cc(-c3cc(-c4cccnc4)n[nH]3)[nH]n2)c1 | -4.18% [at 11.4 µM] (inactive) | – |
| COc1ccc(NC(=O)CCSc2cc(C)c3ccccc3n2)cc1 | – | 7.94 µM (active) |
| O=C(CN1C(=O)C2C3C=CC(C3)C2C1=O)Nc1ccc(C(=O)O)cc1 (centres undefined) | 7.63% (inactive) | – |
| CCNc1ncc2nc(CCc3ccccc3)c(=O)n(C)c2n1 | – | 2.51 µM (active) |
| CCn1c(CNC(=O)COc2ccc(C(C)C)cc2)nnc1SCC(=O)Nc1cc(F)ccc1C | – | 28.2 µM (active) |
| Cc1ccc(-n2nc(C)c3c2OC(N)=C(C#N)C3c2ccco2)cc1 (centres undefined) | – | 8.91 µM (active) |
| Cc1cccc(C)c1NC(=O)C(c1ccc(Cl)cc1Cl)N1CCCCC1 (centres undefined) | – | 15.8 µM (active) |
| Cc1ccsc1/C=C1/SC(=O)N(CC(=O)N2CCOCC2)C1=O | -27.3% (inactive) | – |
| Cc1ccc2[nH]c3c(c2c1)CN(C(=O)CN1c2ccc(F)cc2CCC1C)CC3 (centres undefined) | – | 3.55 µM (active) |
